The results in this text go back to PubChem BioAssay (NCATS).

Structures are written as SMILES. Several values for one entry are separate records, joined by “and”; a condition that tells them apart may be missing. Equal values may be shown once. Results filed as inconclusive are left out. Values without a mark were called inactive. Activity calls are given as the source filed them. Calls follow the shape of the dose curve; as a rule, active = well fitted cell-killing curve with a large enough effect; inconclusive = small, poorly fitted or top-dose-only effect, or effect the other way; inactive = no such curve, though single readings can be large or run the other way.
Potency is read from the fitted curve at half-maximal effect.

The nature of the assay: Viability qHTS for spleen associated tyrosine kinase inhibitor (SYKi) drug resistant MV4-11 cells (AID 1963824). Also: nearly all actives have a fitted effect of over 35% in size. To be noted: SYKi-resistant MV4-11 viability, CellTiter-Glo, 72 h; series mostly up to 45 µM. The text has this:
Department of Medicine, Hematology/Oncology
University Hospital Frankfurt, Germany.
Trials have shown promising clinical activity of the selective SYK inhibitor entospletinib in patients with high expressing HOXA9/MEIS1 acute leukemias. As the development of resistance mechanisms is a common problem in the use of targeted drugs, we performed a chemical library screen to identify drug sensitivities in SYK inhibitor resistant AML cells. […] Glucocorticoids are potent immunosuppressants which work in part by inhibiting the transcription of cytokine genes.
Described herein is a viability screen to look for activity in the SYK inhibitor drug resistant cell line against four NCATS compound libraries (MIPE 5.0, NPC, NPACT, and Kinase) totaling 11372 compounds. Active hits were reacquired for confirmation and further secondary assay testing.
SEQUENCE No. (e.g., 1, 2, 3, etc.); […] (e.g., Cells, Incubation, Reagent, etc.); VALUE; DESCRIPTION.
1; Media; 2uL; white, solid-bottom Corning assay plate.
2; Compounds; 23nL; Echo acoustic dispenser.
3; Cell; 5uL; 500 cells per well.
4: Incubation; 72hr; 37 C, 5% CO2, 95% humidity.
5; Reagent; 3uL; CellTiter-Glo reagent (Promega).
6; Incubation; 10min; room temperature.
7; Detection; Luminescence; ViewLux plate reader (PerkinElmer).
NOTES (numbers refer to Sequence numbers above
1. Quantitative high-throughput screening (qHTS) of small molecule compounds was conducted on drug resistant SYKi MV4-11 cell line.
2. Twenty-three nanoliter of small molecule compounds were added to each assay plates using the Echo acoustic dispenser (Beckman Coulter).
3. Cells were seeded into the assay plates at a final density of 500 cells in 5uL of media per well using the Multidrop Combi dispenser.
4. Plates were covered with stainless steel gasketed lids and incubated for 72 hours at standard cell culture conditions.
5. Viability was assessed by adding 3uL of CellTiter-Glo detection reagent (Promega).
6. Plates were covered with gasket lids and incubated for 10 minutes at room temperature.
7. Luminescence was measured on a ViewLux plate reader (PerkinElmer).
(Quantitative high-throughput screening tests each substance at several concentrations.)
As for `COc1cc(/C=C/C(=O)O)ccc1O[C@@H]1O[C@H](CO)[C@@H](O)[C@H](O)[C@H]1O[C@@H]1OC[C@](O)(CO)[C@H]1O`, the Potency result was “inactive”.
Same read-out and setting: the same measure for `CC[C@H]1OC(=O)[C@H](C)C(=O)[C@H](C)[C@@H](OC2O[C@H](C)C[C@H](N(C)C)[C@H]2O)[C@@H](C)C[C@@H](C)C(=O)/C=C/[C@]1(C)O` (stereo not given in full): “inactive”; for `C=C[C@H]1[C@H](O[C@@H]2O[C@H](CO)[C@@H](O)[C@H](O)[C@H]2O)OC=C(C(=O)OC)[C@H]1CC=O`: “inactive”.
For the molecule `CN(Cc1ccc(C(=O)O)cc1)c1ccc(OCc2c(-c3c(Cl)cccc3Cl)noc2C2CC2)nc1C(F)(F)F`, the Potency was 16.4 µM (active).
Turning to `O=c1[nH]cnc2c([C@@H]3N[C@H](CO)[C@@H](O)[C@H]3O)c[nH]c12`, the Potency entry is “inactive”.
On the same count and under the same terms, to `COc1cc2nc(C3CC3)nc(N3CCN(c4ccccc4OC)CC3)c2cc1OC` belongs 14.6 µM (active).
The same measure, in the same setting: the same measure for `COc1cc(C)c(Sc2cnc(NC(=O)c3ccc(CNC(C)C(C)C)cc3)s2)cc1C(=O)N1CCN(C(C)=O)CC1` (stereo not given): 7.42 µM (active) and 8.2 µM (active).
For `C=CC(C)(O)CC/C=C(\C)C(=O)OC1CC2(C(=O)O)CCC3(C)C(=CCC4C5(C)CCC(OC6OC(COC7OCC(O)C(O)C7O)C(O)C(OC7OCC(O)C(O)C7O)C6OC6OC(CO)C(O)C(O)C6OC6OCC(O)C(O)C6O)C(C)(C)C5CCC43C)C2CC1(C)C` (stereo not given), the viability, % of control is 68% [at 9.25 µM].
`C=C(C(=O)O)C1CCC2(C)CCCC(C)(O)C2C1` (stereo not given): the Potency entry was “inactive”.
The same measure, in the same setting: the same measure for `O=C(O)c1ccc(NC(=O)[C@H](CC2CCCC2)n2cnc(C(F)(F)F)c2)nc1`: 2.91 µM (active); for `COc1ccc(-c2cc3nccn3c(Nc3ncccc3C(N)=O)n2)cc1OC`: 0.206 µM (active).
As for `CC(=O)O[C@@H]1[C@H](O[C@@H]2OC[C@](O)(CO)[C@H]2O)[C@@H](O[C@@H]2O[C@@H](C)[C@H](O)[C@@H](O)[C@H]2O)[C@H](OC(=O)[C@]23CCC(C)(C)C[C@H]2C2=CCC4[C@@]5(C)C[C@H](O)[C@H](O[C@@H]6O[C@H](C(=O)O)[C@@H](O)[C@H](O)[C@H]6O)[C@@](C)(C(=O)O)C5CC[C@@]4(C)[C@]2(C)CC3)O[C@@H]1C` (stereo not given in full), the viability, % of control was 107% [at 9.25 µM].
As for `COc1cc(/C=C/C(=O)O[C@@H]2C[C@](O)(C(=O)O)C[C@@H](O)[C@H]2O)ccc1O`, the Potency entry was “inactive”.
The same measure, in the same setting: to `C=C1C2CCC3CC2(CC(O)C2(O)C1CC(OC1OC(CO)C(O)C(O)C1O)C2(C)C)CC3(C)O` (stereo not given) belongs “inactive”.
Same read-out and setting: to `O=C(OCC1=CC(O)C2C=CO[C@@H](O[C@@H]3O[C@H](CO)[C@@H](O)[C@H](O)[C@H]3O)C12)c1ccccc1` (stereo not given in full) belongs “inactive”; to `CCC(C)C1NC(=O)C2CCCN2C(=O)C(NC(C)=O)C(C)OC(=O)C(Cc2ccc(OC)cc2)N(C)C(=O)C2CCCN2C(=O)C(C(C)C)NC1=O` (stereo not given), “inactive”.
For the molecule `C/C(=C\CC[C@@H](C)[C@H]1CC(O)[C@@]2(C)C3CC[C@H]4C(C)(C)[C@@H](OC5OCC(O)C(O)C5OC5OC(CO)C(O)C(O)C5O)CC[C@@]45C[C@@]35CC(O)[C@]12C)C(=O)O` (stereo not given in full), the Potency result was “inactive”.
As to `O=c1cc(CN2CCOCC2)occ1OCCCCCSc1ccnc2cc(C(F)(F)F)ccc12`, the Potency was 9.34 µM (active).
Same read-out and setting: the same measure for `COCCc1ccccn1`: “inactive”.
`Oc1ccc(Cl)c2cccnc12`: the Potency entry is “inactive”.
Still for that read-out and setting: the same measure for `C[C@]12CC[C@@H]3c4ccc(O)cc4CC[C@H]3[C@@H]1CC[C@@H]2OC(=O)CCC1CCCC1`: “inactive”.
For `COc1ncc(-c2ccc3nccc(-c4ccnnc4)c3c2)cc1NS(=O)(=O)c1ccc(F)cc1F`, the Potency was 58 nM (active) and 132 nM (active).
On to `CC(=O)OC1C(C)OC(Oc2c(-c3ccc(O)cc3)oc3cc(O)cc(O)c3c2=O)C(O)C1OC(C)=O` (stereo not given), for which the Potency was 20.9 µM (active).
Still for that read-out and setting: to `COC(=O)C1=C(C)NC(c2ncc(F)cc2F)=N[C@@H]1c1ccc(F)cc1Cl` belongs 20.9 µM (active); to `CCN1CCC[C@H]1CNC(=O)c1cc(S(N)(=O)=O)ccc1OC`, “inactive”.
Still for that read-out and setting: the same measure for `COc1cc(OC)c(C(=O)/C=C/c2ccccc2)c2c1C=CC(C)(C)O2`: 5.17 µM (active); for `Cc1cnc(NC(=O)Nc2cc(Br)c(C)cc2OC[C@@H]2CNCCO2)cn1`: 1.18 µM (active); for `CCOC(=O)c1c(CSc2ccccc2)n(C)c2cc(Br)c(O)c(CN(C)C)c12`: 10.5 µM (active).
On the same count and under the same terms, the same measure for `CC1=CC(=O)CC(C)(C)C1CCC(C)OC1OC(COC(=O)c2cc(O)c(O)c(O)c2)C(O)C(O)C1O` (stereo not given): “inactive”; for `Cc1ccc(NS(=O)(=O)c2cc3c(cc2N(C)C)CCC(=O)N3)cc1C`: 18.4 µM (active).
Regarding `C=C(C)C1CCC2(C(=O)OC3OC(COC4OC(CO)C(O)C(O)C4O)C(OC4OC(C)C(O)C(O)C4O)C(O)C3O)CCC3(C(=O)O)C(CCC4C5(C)CCC(=O)C(C)(C)C5CCC43C)C12` (stereo not given), the viability, % of control was 91.7% [at 9.25 µM].
Consider `C=CC1(C)CC(OC(=O)/C(C)=C\COC(C)=O)C(C(=C)C(=O)O)C(O)C1C(=C)CO` (stereo not given), for which the Potency entry is “inactive”.
As for `O=[N+]([O-])c1ccc(O)c2ncccc12`, the Potency was 7.5 µM (active) and 4.68 µM (active).
`Nc1ccc(-c2ccnc(NCCCNC(=O)c3c(Cl)cccc3Cl)n2)cc1`: the Potency was 1.3 µM (active).
Same read-out and setting: to `CCC(C)C(=O)O[C@@H]1[C@@H](O)[C@@H](O[C@H]2O[C@H](CO)[C@@H](O)[C@H](O)[C@H]2O)O[C@H](CO)[C@H]1O` (stereo not given in full) belongs “inactive”; to `C1Cc2[nH]nc(-c3nn[nH]n3)c2C1`, “inactive”.
On the same count and under the same terms, to `CC1=C2C[C@H]3OC(=O)[C@H](O)[C@@]4(O)[C@@H](C)[C@@H](O)[C@H](O)C([C@@]2(C)[C@H](O)[C@@H](O)C1)[C@@]34C` (stereo not given in full) belongs 14.3 µM (active); to `Oc1cccc(Nc2ncnc3sc4c(c23)CCCC4)c1`, 5.8 µM (active).
Same read-out and setting: the same measure for `CO[C@@H]1[C@@H](OC)[C@H](C)[C@@](O)(CC(=O)O)O[C@H]1[C@H](C)[C@H]1O[C@@]2(CC[C@@](C)([C@H]3CC[C@@](C)([C@@H]4O[C@@H]([C@H]5O[C@](C)(O)[C@H](C)C[C@@H]5C)C[C@@H]4OC4C[C@H](OC)[C@@H](OC)[C@H](C)O4)O3)O2)C[C@H](O)[C@H]1C` (stereo not given in full): 0.596 µM (active); for `O=C1NC(=O)C(c2cnc3ccccn23)=C1c1cn2c3c(cc(F)cc13)CN(C(=O)N1CCCCC1)CC2`: 51.7 nM (active) and 372 nM (active).
